Measurements taken from PubChem BioAssay AID1159580 (chemical genetic matrix, 2015).
About 2,000 (36%) of roughly 5,500 compounds were called active. About 18% were inconclusive and are not listed. Rule as the data show it: active = normalized growth mostly below about 0.91 (no sharp cut-off); inconclusive = no clear call, values can overlap the other calls; inactive = mostly above about 0.92. This is one part of the list.

Test: chemical genetic growth profiling, strain panel (AID 1159580);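 also: tested at 20 µM; growth read once vehicle control cultures reached saturation at 30 °C; 1 = growth at the plate median or of vehicle wells; lower values mean less growth of the strain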
Details: S. cerevisiae deletion strains, growth OD

Measured: normalized growth

N[C@H](CCCCCP(=O)(O)O)C(=O)O
inactive: locus YAL013W, strain DEP1, hits give low values 0.989 | locus YAL040C, strain CLN3, hits give low values 1.06 | locus YCL061C, strain MRC1 (second series), hits give low values 1.01 | locus YER002W, strain NOP16, hits give low values 1 | locus YGR078C, strain PAC10, hits give low values 1 | locus YJR075W, strain HOC1, hits give low values 1.01 | locus YMR263W, strain SAP30, hits give low values 1.01 | locus YNL128W, strain TEP1, hits give low values 0.987 | locus YNL153C, strain GIM3, hits give low values 1.02 | locus YNL175C, strain NOP13, hits give low values 0.994 | locus YNL197C, strain WHI3, hits give low values 0.968 | locus YNL224C, strain SQS1, hits give low values 1 | locus YOR083W, strain WHI5 (second series), hits give low values 0.964 | locus YPL055C, strain LGE1, hits give low values 0.997 | locus YPL241C, strain CIN2, hits give low values 1
